{"source": "PubChem BioAssay", "note": "Activity calls are given as the source filed them.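 How the source made its calls: active means viability loss from added drug above about 55%, and viability with drug at most 40%, in both replicates (limit read from the data, passing the limit was not always enough); inconclusive means both conditions met in only one replicate; inactive means neither replicate meets both conditions.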 Square brackets hold non-standard residues; d marks the D form. Peptide text beside a SMILES is read from it. * marks the point of attachment. ξ: configuration not given here. Cbz = O=C(OCc1ccccc1)*; ξK = NCCCCC(N)C(=O)O", "data": [{"assay": "MRP1 drug-resistance reversers in H69AR cells – cell-based, doxorubicin co-treatment, pilot screen (AID 601)", "settings": "H69AR cells + 2 uM doxorubicin, CellTiter-Glo, 72 h; at 10 µM; stronger effect = higher value", "values": [{"smiles": "COC(=O)c1ccccc1NC(=O)CSc1nc2c(c(=O)n(C)c(=O)n2C)n1C", "differential viability (reversal)": "3.48% (inactive)"}, {"smiles": "CCCCOc1cccc(NC(=O)CSc2nccn2C)c1", "differential viability (reversal)": "-1.98% (inactive)"}, {"smiles": "Cc1ccc(Nc2cc(-n3nc(C)cc3C)ncn2)cc1", "differential viability (reversal)": "-7.74% (inactive)"}, {"smiles": "COc1ccc(-n2c(SCC#N)nc3ccccc3c2=O)cc1", "differential viability (reversal)": "-12.8% (inactive)"}, {"smiles": "COc1cc2c(C)nc(C)c(C#N)c2cc1OC", "differential viability (reversal)": "10.1% (inactive)"}, {"smiles": "CC1=C(C(=O)OCc2ccccc2)C(c2ccc(C)o2)C2=C(CCCC2=O)N1", "note": "(stereo not given)", "differential viability (reversal)": "13.5% (inactive)"}, {"smiles": "C=CCNC(=O)c1cc(-c2ccccc2O)on1", "differential viability (reversal)": "0.065% (inactive)"}, {"smiles": "Cc1cc(NC(=O)CSc2nc3ccsc3c(=O)n2NC(=O)c2ccccc2)no1", "differential viability (reversal)": "12% (inactive)"}, {"smiles": "O=C(NCc1ccco1)c1cnn2c(C(F)(F)F)cc(-c3ccco3)nc12", "differential viability (reversal)": "0.17% (inactive)"}, {"smiles": "Cc1ccc(-c2nnc3ccc(SCC(=O)NCc4ccco4)nn23)cc1", "differential viability (reversal)": "9.33% (inactive)"}, {"smiles": "CCCc1cc(C(N)=O)c(NC(=O)c2ccco2)s1", "differential viability (reversal)": "-5.96% (inactive)"}, {"smiles": "COc1ccc(CCNC(=O)c2ccncc2)cc1OC", "differential viability (reversal)": "12.2% (inactive)"}, {"smiles": "CCOC(=O)c1nnc(-c2ccccc2)o1", "differential viability (reversal)": "9.09% (inactive)"}, {"smiles": "Cc1ccc(S(=O)(=O)N2CCCC(C(=O)NC3=NCCS3)C2)cc1", "note": "(stereo not given)", "differential viability (reversal)": "6.39% (inactive)"}, {"smiles": "O=C1CCCC2=C1C(c1ccsc1)CC(=O)N2c1ccccc1", "note": "(stereo not given)", "differential viability (reversal)": "-3.37% (inactive)"}, {"smiles": "Cc1csc2nc(CSc3nc4ccccc4o3)c(Br)n12", "differential viability (reversal)": "3.21% (inactive)"}, {"smiles": "CC(NC(=O)c1ccccc1NC(=O)c1ccco1)C(=O)O", "note": "(stereo not given)", "differential viability (reversal)": "2.01% (inactive)"}, {"smiles": "CCC(=O)Nc1cc2nn(-c3ccccc3)nc2cc1Cl", "differential viability (reversal)": "-2.75% (inactive)"}, {"smiles": "O=C(NC1CCCCC1)n1c(=O)oc2ccc(Cl)cc21", "differential viability (reversal)": "17.5% (inactive)"}, {"smiles": "COc1ccc(OC)c(-c2nnc(SCC(=O)NC3CCCCC3)o2)c1", "differential viability (reversal)": "6.21% (inactive)"}, {"smiles": "O=C(O)CCCc1nc(-c2ccccc2)no1", "differential viability (reversal)": "-0.87% (inactive)"}, {"smiles": "COCCn1c(SCC(=O)Nc2cccc(OC)c2)nnc1-c1ccc(Cl)cc1", "differential viability (reversal)": "-5.18% (inactive)"}, {"smiles": "CCN1C(=O)Cc2cc(S(=O)(=O)N3CCOCC3)ccc21", "differential viability (reversal)": "-2.08% (inactive)"}, {"smiles": "O=C(Nc1cc(Cl)ccc1Cl)c1noc2c1CCCC2", "differential viability (reversal)": "-3.4% (inactive)"}, {"smiles": "CCCCn1c(SCC(=O)Nc2ccc(OC)cc2)nc2ccc(N3CCOCC3)cc2c1=O", "differential viability (reversal)": "0.605% (inactive)"}, {"smiles": "Cc1ccc(C(=O)N2CCN(C(=O)c3ccc(C)c(C)c3)C(C)C2)cc1C", "note": "(stereo not given)", "differential viability (reversal)": "12.2% (inactive)"}, {"smiles": "COc1ccc(C2CC(c3ccccc3)Nc3nc(NC(=O)c4cccs4)nn32)cc1", "note": "(stereo not given)", "differential viability (reversal)": "4.87% (inactive)"}, {"smiles": "CC1(CC(=O)O)C(=O)N=C2C=CC=CN21", "note": "(stereo not given)", "differential viability (reversal)": "5.18% (inactive)"}, {"smiles": "COC(=O)C(CCCCNC(=O)OCc1ccccc1)NC(=O)CN", "note": "(stereo not given) (H-Gly-[ξK](Cbz)-OMe)", "differential viability (reversal)": "4.78% (inactive)"}, {"smiles": "Fc1ccc(C(c2nnnn2Cc2ccco2)N2CCN(C3CCCCC3)CC2)cc1", "note": "(stereo not given)", "differential viability (reversal)": "5.67% (inactive)"}, {"smiles": "COc1ccccc1-c1cn[nH]c(=S)n1", "differential viability (reversal)": "3.25% (inactive)"}, {"smiles": "CCOC(=O)C1CCCN(C(=O)c2ccc(CS(=O)(=O)Cc3ccccc3C)o2)C1", "note": "(stereo not given)", "differential viability (reversal)": "9.89% (inactive)"}, {"smiles": "O=c1c2[nH]c3ccccc3c2ncn1CCCn1ccnc1", "differential viability (reversal)": "1.08% (inactive)"}, {"smiles": "COc1ccc(S(=O)(=O)N2CCN(C3CCCCCCC3)CC2)cc1", "differential viability (reversal)": "-6.63% (inactive)"}, {"smiles": "O=C(CCn1c(=S)[nH]c2ccccc2c1=O)NCC1CCCO1", "note": "(stereo not given)", "differential viability (reversal)": "6.03% (inactive)"}, {"smiles": "CCC(=O)Nc1ccc(NC(=O)c2cccc(OC)c2)nc1", "differential viability (reversal)": "7.67% (inactive)"}, {"smiles": "CN(Cc1ccccc1)C(=O)c1ccc2c(c1)OCO2", "differential viability (reversal)": "17.7% (inactive)"}, {"smiles": "O=C(O)CC1SC(=Nc2cccc(C(F)(F)F)c2)NC1=O", "note": "(stereo not given)", "differential viability (reversal)": "9.34% (inactive)"}, {"smiles": "CCOC(=O)C1=C(C)N=c2s/c(=C\\c3cccn3C)c(=O)n2C1c1cccc(OC)c1OC", "note": "(stereo not given)", "differential viability (reversal)": "-1.62% (inactive)"}, {"smiles": "CC(=O)c1cccc(NC(=O)N2CCCc3ccccc32)c1", "differential viability (reversal)": "2.88% (inactive)"}]}, {"assay": "MRP1 drug-resistance reversers in H69AR cells – cell-based, doxorubicin co-treatment, pilot screen (AID 601)", "settings": "H69AR cells + 2 uM doxorubicin, CellTiter-Glo, 72 h; measured here: viability with 2 uM doxorubicin; at 10 µM; stronger effect = lower value", "units": {"viability": "%"}, "values": [{"smiles": "COC(=O)c1ccccc1NC(=O)CSc1nc2c(c(=O)n(C)c(=O)n2C)n1C", "viability": 93.5}, {"smiles": "CCCCOc1cccc(NC(=O)CSc2nccn2C)c1", "viability": 87.3}, {"smiles": "Cc1ccc(Nc2cc(-n3nc(C)cc3C)ncn2)cc1", "viability": 82.6}, {"smiles": "COc1ccc(-n2c(SCC#N)nc3ccccc3c2=O)cc1", "viability": 109}, {"smiles": "COc1cc2c(C)nc(C)c(C#N)c2cc1OC", "viability": 76.5}, {"smiles": "CC1=C(C(=O)OCc2ccccc2)C(c2ccc(C)o2)C2=C(CCCC2=O)N1", "note": "(stereo not given)", "viability": 89.1}, {"smiles": "C=CCNC(=O)c1cc(-c2ccccc2O)on1", "viability": 86.7}, {"smiles": "Cc1cc(NC(=O)CSc2nc3ccsc3c(=O)n2NC(=O)c2ccccc2)no1", "viability": 85.1}, {"smiles": "O=C(NCc1ccco1)c1cnn2c(C(F)(F)F)cc(-c3ccco3)nc12", "viability": 71.7}, {"smiles": "Cc1ccc(-c2nnc3ccc(SCC(=O)NCc4ccco4)nn23)cc1", "viability": 83.9}, {"smiles": "CCCc1cc(C(N)=O)c(NC(=O)c2ccco2)s1", "viability": 93.3}, {"smiles": "COc1ccc(CCNC(=O)c2ccncc2)cc1OC", "viability": 85.3}, {"smiles": "CCOC(=O)c1nnc(-c2ccccc2)o1", "viability": 79}, {"smiles": "Cc1ccc(S(=O)(=O)N2CCCC(C(=O)NC3=NCCS3)C2)cc1", "note": "(stereo not given)", "viability": 85.4}, {"smiles": "O=C1CCCC2=C1C(c1ccsc1)CC(=O)N2c1ccccc1", "note": "(stereo not given)", "viability": 95.7}, {"smiles": "Cc1csc2nc(CSc3nc4ccccc4o3)c(Br)n12", "viability": 79.8}, {"smiles": "CC(NC(=O)c1ccccc1NC(=O)c1ccco1)C(=O)O", "note": "(stereo not given)", "viability": 84.7}, {"smiles": "CCC(=O)Nc1cc2nn(-c3ccccc3)nc2cc1Cl", "viability": 70.9}, {"smiles": "O=C(NC1CCCCC1)n1c(=O)oc2ccc(Cl)cc21", "viability": 76.7}, {"smiles": "COc1ccc(OC)c(-c2nnc(SCC(=O)NC3CCCCC3)o2)c1", "viability": 92.2}, {"smiles": "O=C(O)CCCc1nc(-c2ccccc2)no1", "viability": 97.8}, {"smiles": "COCCn1c(SCC(=O)Nc2cccc(OC)c2)nnc1-c1ccc(Cl)cc1", "viability": 89.3}, {"smiles": "CCN1C(=O)Cc2cc(S(=O)(=O)N3CCOCC3)ccc21", "viability": 100}, {"smiles": "O=C(Nc1cc(Cl)ccc1Cl)c1noc2c1CCCC2", "viability": 86.9}, {"smiles": "CCCCn1c(SCC(=O)Nc2ccc(OC)cc2)nc2ccc(N3CCOCC3)cc2c1=O", "viability": 89}, {"smiles": "Cc1ccc(C(=O)N2CCN(C(=O)c3ccc(C)c(C)c3)C(C)C2)cc1C", "note": "(stereo not given)", "viability": 70}, {"smiles": "COc1ccc(C2CC(c3ccccc3)Nc3nc(NC(=O)c4cccs4)nn32)cc1", "note": "(stereo not given)", "viability": 83.4}, {"smiles": "CC1(CC(=O)O)C(=O)N=C2C=CC=CN21", "note": "(stereo not given)", "viability": 84.2}, {"smiles": "COC(=O)C(CCCCNC(=O)OCc1ccccc1)NC(=O)CN", "note": "(stereo not given) (H-Gly-[ξK](Cbz)-OMe)", "viability": 95.5}, {"smiles": "Fc1ccc(C(c2nnnn2Cc2ccco2)N2CCN(C3CCCCC3)CC2)cc1", "note": "(stereo not given)", "viability": 88.5}, {"smiles": "COc1ccccc1-c1cn[nH]c(=S)n1", "viability": 92.9}, {"smiles": "CCOC(=O)C1CCCN(C(=O)c2ccc(CS(=O)(=O)Cc3ccccc3C)o2)C1", "note": "(stereo not given)", "viability": 86.3}, {"smiles": "O=c1c2[nH]c3ccccc3c2ncn1CCCn1ccnc1", "viability": 95.7}, {"smiles": "COc1ccc(S(=O)(=O)N2CCN(C3CCCCCCC3)CC2)cc1", "viability": 100}, {"smiles": "O=C(CCn1c(=S)[nH]c2ccccc2c1=O)NCC1CCCO1", "note": "(stereo not given)", "viability": 92.2}, {"smiles": "CCC(=O)Nc1ccc(NC(=O)c2cccc(OC)c2)nc1", "viability": 90.2}, {"smiles": "CN(Cc1ccccc1)C(=O)c1ccc2c(c1)OCO2", "viability": 90.3}, {"smiles": "O=C(O)CC1SC(=Nc2cccc(C(F)(F)F)c2)NC1=O", "note": "(stereo not given)", "viability": 93.2}, {"smiles": "CCOC(=O)C1=C(C)N=c2s/c(=C\\c3cccn3C)c(=O)n2C1c1cccc(OC)c1OC", "note": "(stereo not given)", "viability": 89}, {"smiles": "CC(=O)c1cccc(NC(=O)N2CCCc3ccccc32)c1", "viability": 90.7}]}]}
